We go through 7 molecules from the supplement of paper PMC10105736.

Values without a mark were called inactive.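 Rule for the calls: active = MAPPIT score above the 99th percentile of random reference set scores in the same batch; inactive = at or below it.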

What all share (experiment): MAPPIT interaction score (arbitrary units); higher = stronger binary interaction signal, active = hit call of the paper
One assay addresses Vti1a. Conditions: MAPPIT configuration: N-N; pair source set: Curagen_high_conf.
In another assay the target is Tsp96F. Conditions: MAPPIT configuration: N-C; pair source set: screen_3.
Another assay concerns the target ninaD. Conditions: MAPPIT configuration: N-C; pair source set: screen_3.
The next assay deals with Yif1. Conditions: MAPPIT configuration: N-N; pair source set: RRS.
In a further assay the target is Yp2. Conditions: MAPPIT configuration: N-N; pair source set: Curagen_high_conf.
The next assay has as its target Vps51. Conditions: MAPPIT configuration: N-N; pair source set: screen_2.
The next assay deals with Vps24. Conditions: MAPPIT configuration: N-N; pair source set: Curagen_high_conf.
Another assay has as its target Uba5. Conditions: pair source set: RRS.
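Note: HEK293T cells with Epo stimulation, STAT-responsive firefly luciferase reporter, fold induction versus unstimulated cells divided by the larger fold induction of two negative controls lacking either bait or prey.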

B1: spn-F (protein)
chain: MEASAAKITPMASSMSASGSTNSPSSEKMNYALQVALQTIKERCIQLQRRVASMEEENQQLREASSRSEGAPRANEIGVTGDVLSLKAQVSELQRQKEQLEEHIGMVSNENRRLWSRLSQISKDQQLNALPSSTDSRAQQNQNLVRSKTFTQHSPNPHLRQKMLSDGIKDLSLEEIALDDFGASSEELGYPYNLQKVEETTSEPDANVDAKRCLDGLQELRREAMKQQQELRSVMTLLENRIALKPCPECAQKTIKKPEMADKSLETDDSLTSELKNYESQHNGHNGTPPSQRINIIQEKIKADAADAMEKTCPMCGKQYSSQVSFNAFREHVEMHFIDDALELESENSIERQFEFVSHAVGDF
Consider B1, for which, in the assay with Vti1a, the MAPPIT interaction score is 0.032.

B2: Tpst (protein)
chain: MRLPYRNKKVTLWVLFGIIVITMFLFKFTELRPTCLFKVDAANELSSQMVRVEKYLTDDNQRVYSYNREMPLIFIGGVPRSGTTLMRAMLDAHPDVRCGQETRVIPRILQLRSHWLKSEKESLRLQEAGITKEVMNSAIAQFCLEIIAKHGEPAPRLCNKDPLTLKMGSYVIELFPNAKFLFMVRDGRATVHSIISRKVTITGFDLSSYRQCMQKWNHAIEVMHEQCRDIGKDRCMMVYYEQLVLHPEEWMRKILKFLDVPWNDAVLHHEEFINKPNGVPLSKVERSSDQVIKPVNLEAMSKWVGQIPGDVVRDMADIAPMLSVLGYDPYANPPDYGKPDAWVQDNTSKLKANRMLWESKAKQVLQMSSSEDDNTNTIINNSNNKDNNNNQYTINKIIPEQHSRQRQHVQQQHLQQQQQQHLQQQQHQRQQQQQQREEESESEREAEPDREQQLLHQKPKDVITIKQLPLAGSNNNNINNNINNNNNNNNIMEDPMADT
On to B2, for which the MAPPIT interaction score is -0.524 with Tsp96F and 0.243 with ninaD.

B3: noi (protein)
chain: METLLEQQRRLHEERERLVKLMVDEHATKKPGEKERIHSEHRLKYLMELHHNSTSQLRDLYEDKDNERKAEIAALSGPNEFNEFYARLKQIKQFYKSHPAEVSVPLSVEFDEMIRVYNNPDDMSALVEFTDEEGGGRYLDLNECYELYLNLRSVEKLDYITYLMSFDHVFDIPRERKNREYRIYIETLNDYLHHFILRIQPLLDLEGELLKVELDFQRQWLMGTFPGFSIKETESALANTGAHLDLSAFSSWEELASLGLDRLKSALVALGLKCGGTLEERAQRLFSTKGKSTLDPALMAKKPSAKTASAQSREHERHKEIAQLEALLYKYADLLSEQRAATKENVQRKQARTGGERDDSDVEASESDNEDDPDADDVPYNPKNLPLGWDGKPIPYWLYKLHGLNISYNCEICGNFTYKGPKAFQRHFAEWRHAHGMRCLGIPNTAHFANVTQIEDAITLWEKLKSQKQSERWVADQEEEFEDSLGNVVNRKTFEDLKRQGLL
For B3, the MAPPIT interaction score in the assay with Yif1 is -0.019.

B4: Nup107 (protein)
chain: MADSPFPRSSRSGLLRTTLNSSMPPQNLSHSLLILEKSNAEQNELSLMEDTGDDLDRGKSRMDVLFPQFFDVLQAQGNGQEAFEVIQSLTQVCRGVVEQLELEIDHGMGGEQGARQRESMLTWLRQEINTWRLLHALFYDRILLQTDRQADDEMQDGPTLGGSEKEVIQQLYALNATLREYQLVVDWLEACYDRGEQQNPLHAHDRMMAWENTLFQLENLQGAAFGKGHKIVTRLDPDAPVREKRPLHALDEEDNLRLSRAIFELIRAGRVDDGLKLCKHFGQTWRAAILEGWRLHEDPNFEQNVSVLHEKLPIEGNPRRDIWKRCAWMLADSKNYDEYSRATAGVFSGHLGSLKTLLHSNWHDLLWAHLKVQIDIRVESEIRGCCLKNYQPMPDDYWNGRMTMEQIFEELNVAKDASVRDFAQSQLGIIQRHLILDTCGELIQHMVRWVEKDTSQQSPHQLRFMAHIVLFLRQIGRVEQERQAEKIVAAYVEALIARGEPQLIAYYTASLSNPLQVQLYSRFLEQVEQKRPRELAVDAALQAGLDVEQITRVTVQNIRLAHQPLGEFGEPQSGEISAIDQRKISALEWLIHLPEQRGELLWQANAMIRTYLASSKVECMRQTFRMVPADIVQQLVSLYGSVDNIPPREECCLKEYLCYKAYLSGVDSFVEWNRLQQNRPKKPQTSHAASSQDNFTERMASERKEQAHRSEVVRWEHKVKEQAKQTIELLYNVLMFPDKGWLVDPFIAKLPENAVQLSWDHRLLQMEKLRSICIPEIALFLNEVMFKSGDFAGCVRLADEISSENRQLYKVYTKHKLAELLAKIADASLELLNSKLDPWGYPITT
Regarding B4, in the assay with Yp2, the MAPPIT interaction score is 0.235.

B5: Dpy-30L1 (protein)
chain: MEAKTDAPISPAPTTNPPAEAGKEPNASSNAQANPTAAPGAPPSGAIAVGQSTNPVAQQQQQPAVAKKPSSETNNMPTRQYLDQTVAPVLLHGMQALARERPTDPIQFLASYLLKHSNGCDENNASAAAVDNNS
Regarding B5, the MAPPIT interaction score with Vps51 is 1.49.

B6: shrb (protein)
chain: MSFFGKMFGGKKEVAPTTGEAIQKLRETENMLIKKQEFLEAKIEDELNIARKNASKNKRVALQALKKKKRLEKQLQQIDGTLSTIEMQREALESANTNTAVLTTMKNAADALKRAHQNMDVDKVHDMMDDIAEQQDVAREISDAISNPVAFGADLDDEDLERELDELEQENFDKEIIGIPEPTPTLPEAPTEDLPEKAKEKKKATTTTAVEDDDDPDMKQLLSWSN
Consider B6, for which the MAPPIT interaction score with Vps24 was 0.054.

B7: htl (protein)
chain: MAAAWSWRASHSTITMTSGSLVVLFLLLSIWQPAVQVEGRRQMANSQEMIKDHLGARSQNKTPAITNNANQSSTSSADLDDGAADDDDNKADLPVNVSSKPYWRNPKKMSFLQTRPSGSLLTLNCHALGNPEPNITWYRNGTVDWTRGYGSLKRNRWTLTMEDLVPGDCGNYTCKVCNSLGCIRHDTQVIVSDRVNHKPILMTGPLNLTLVVNSTGSMHCKYLSDLTSKKAWIFVPCHGMTNCSNNRSIIAEDKDQLDFVNVRMEQEGWYTCVESNSLGQSNSTAYLRVVRSLHVLEAGVASGSLHSTSFVYIFVFGGLIFIFMTTLFVFYAIRKMKHEKVLKQRIETVHQWTKKVIIFKPEGGGDSSGSMDTMIMPVVRIQKQRTTVLQNGNEPAPFNEYEFPLDSNWELPRSHLVLGATLGEGAFGRVVMAEVNNAIVAVKMVKEGHTDDDIASLVREMEVMKIIGRHINIINLLGCCSQNGPLYVIVEYAPHGNLKDFLYKNRPFGRDQDRDSSQPPPSPPAHVITEKDLIKFAHQIARGMDYLASRRCIHRDLAARNVLVSDDYVLKIADFGLARDIQSTDYYRKNTNGRLPIKWMAPESLQEKFYDSKSDVWSYGILLWEIMTYGQQPYPTIMSAEELYTYLMSGQRMEKPAKCSMNIYILMRQCWHFNADDRPPFTEIVEYMDKLLQTKEDYLDVDIANLDTPPSTSDEEEDETDNLQKWCNY
For the molecule B7, the values for the MAPPIT interaction score with Uba5 (MAPPIT configuration: N-C) and in the assay with Uba5 (MAPPIT configuration: N-N) were -0.924 and -0.283, respectively.
